High-throughput results deposited in PubChem BioAssay by several laboratories.
Compounds with a hit are over-represented: about 27% of the library has one in this group of screens.
CYP2C19 inhib: blockers of cytochrome P450 2C19 activity – biochemical, luminescence, ADME assay, primary screen. P33261. CYP2C19 Supersomes, luciferin-H EGE luminescence, 30 min. inhibition, % at 5 µM. 96,000 compounds, 21% hits. AID 778, 2007;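 active = CYP2C19 inhibition above a set limit at 5 µM in the primary screen, cut at about 50% in these data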;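 note: plate controls were negative control wells for no effect and 2.5 mM tranylcypromine positive control for full effect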
CYP2C19 act: human CYP2C19 activators, primary screen, biochemical, luminescence. Cytochrome P450 2C19 (Homo sapiens), P33261. recombinant CYP2C19, luciferin-H EGE luminescence; active compounds read high; 0 = fully inhibited enzyme, 1 = untreated enzyme. activation factor at 5 µM. 96,000 tested, under 10 active. AID 1025, 2008;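 active = activation factor of at least 2 at 5 µM in the primary screen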;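 note: 0 = wells with 2.5 mM tranylcypromine and 1 = vehicle-only wells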
CYP2C9 inh: blockers of cytochrome P450 2C9 activity – biochemical, luminescence, ADME assay, primary screen; P11712; CYP2C9 Supersomes, luciferin-H conversion; inhibition, % at 5 µM; 96,000 compounds, 20% hits;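 active = blocking of liver enzyme CYP2C9 beyond about 50% at 5 µM, limit read from the data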
Target sequence (P11712 whole entry, looked up): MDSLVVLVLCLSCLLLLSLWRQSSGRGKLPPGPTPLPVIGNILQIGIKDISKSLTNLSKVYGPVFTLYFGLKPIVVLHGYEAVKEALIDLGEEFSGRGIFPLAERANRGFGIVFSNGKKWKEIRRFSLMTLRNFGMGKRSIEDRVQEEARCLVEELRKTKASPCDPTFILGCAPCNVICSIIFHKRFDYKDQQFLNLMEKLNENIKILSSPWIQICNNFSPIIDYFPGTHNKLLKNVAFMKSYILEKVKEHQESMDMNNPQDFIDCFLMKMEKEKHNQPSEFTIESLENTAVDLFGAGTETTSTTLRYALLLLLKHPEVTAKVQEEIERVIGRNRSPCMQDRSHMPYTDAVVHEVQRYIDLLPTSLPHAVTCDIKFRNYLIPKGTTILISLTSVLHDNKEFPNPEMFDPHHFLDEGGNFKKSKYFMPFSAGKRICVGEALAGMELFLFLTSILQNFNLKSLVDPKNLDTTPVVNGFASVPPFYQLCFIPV
Cav3 T inh: Cav3.2 calcium influx blockers – cell-based, Fluo-4 calcium fluorescence, FDSS, MLSMR library, primary screen | Voltage-dependent T-type calcium channel subunit alpha-1H (Homo sapiens), O95180 | Cav3.2-expressing cells; active compounds read low | B-score at 10 µM | 100,000 compounds, 4% hits;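 active = single-dose well whose peak fluorescence ratio is a statistical outlier from its plate by either plate-standardised score or position-corrected B-score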
CYP2C9 act: human CYP2C9 activators, primary screen, biochemical, luminescence; Cytochrome P450 2C9 (Homo sapiens), P11712; recombinant CYP2C9, luciferin-H conversion; active compounds read high; factor 1 = untreated enzyme, 0 = blocked; activation factor at 5 µM; 96,000 compounds, 1.4% hits; AID 1024, 2008;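 active = activation factor of 2 or more for CYP2C9 at a 5 µM dose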;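 note: 0 = sulfaphenazole-blocked wells and 1 = vehicle-only wells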
* = called active by the depositor.

Screening CCOc1ccc(N(Cc2cc3cc(OC)ccc3[nH]c2=O)C(=O)C2CCCO2)cc1 (stereo not drawn) returned CYP2C19 inhib 20.2, CYP2C19 act 0.8, CYP2C9 inh 67.8*, Cav3 T inh -0.00543 and CYP2C9 act 0.3.
For COC(=O)c1ccc(OCCOc2ccc(C(=O)OC)cc2)cc1 the results were CYP2C19 inhib 13.9, CYP2C19 act 0.9, CYP2C9 inh 27.8, Cav3 T inh -0.737 and CYP2C9 act 0.7.
Screening CCO[C@H]1OC(C(=O)NC2CC2)=C[C@@H](c2coc3ccccc3c2=O)[C@@H]1CCCO returned Cav3 T inh 0.652.
For O=C(O)CCN1/C(=C/C=Nc2ccccc2)Oc2ccccc21 the results were CYP2C19 inhib 0.8, CYP2C19 act 1, CYP2C9 inh -3.8, Cav3 T inh 0.0761 and CYP2C9 act 1.
Screening O=C(NCC1CCCO1)Nc1ccc(Cl)cc1 (stereo not drawn) returned CYP2C19 inhib 11.3, CYP2C19 act 0.9, CYP2C9 inh 2.2, Cav3 T inh 1.08 and CYP2C9 act 1.
`Cc1nn(Cc2nc(-c3cccs3)no2)c(C)c1Br` gave CYP2C19 inhib 75.1*, CYP2C19 act 0.2, CYP2C9 inh 46.1, Cav3 T inh -2.14 and CYP2C9 act 0.5.
CN(C)S(=O)(=O)c1cccc(CSc2cccc[n+]2[O-])c1 was read as CYP2C19 inhib 4.2, CYP2C19 act 1, CYP2C9 inh 5.6, Cav3 T inh 0.414 and CYP2C9 act 0.9.
For CCCCCCCCC(=O)Nc1cc(C)ccc1OC the results were Cav3 T inh -1.41.
CCOc1ccc(-n2c(SCC(=O)NC(C)CC)nc3n[nH]c(C)c3c2=N)cc1 (stereo not drawn) was read as CYP2C19 inhib 23.2, CYP2C19 act 0.8, CYP2C9 inh 7.1 and CYP2C9 act 0.9.
`CCOC(=O)c1c(-c2ccc(C)cc2)csc1NC(=O)C1CC=CCC1C(=O)O` (stereo not drawn) gave CYP2C19 inhib -10.9, CYP2C19 act 1.1, CYP2C9 inh -10.5 and CYP2C9 act 1.1.
Screening CN(C)CCNC(=O)C12CC3(C)CC(C)(CC(C)(C3)C1)C2 returned CYP2C19 inhib 12.7, CYP2C19 act 0.9, CYP2C9 inh 0.5, Cav3 T inh 1.31 and CYP2C9 act 1.
For Cc1ccc(C(=O)NC(=S)Nc2ccc(Oc3ccc(Cl)cc3)cc2)cc1 the results were CYP2C19 inhib 5.8, CYP2C19 act 0.9, CYP2C9 inh 22.5, Cav3 T inh -0.986 and CYP2C9 act 0.8.
For CC(=O)Nc1ccc(OCC(O)CN2CCN(S(=O)(=O)c3ccc(NC(C)=O)cc3)CC2)cc1 (stereo not drawn) the results were CYP2C19 inhib 25.1, CYP2C19 act 0.7, CYP2C9 inh 70.0*, Cav3 T inh -0.356 and CYP2C9 act 0.3.
For CCc1ccc(NC2=CC(=O)CC(c3ccco3)C2)cc1 (stereo not drawn) the results were CYP2C19 inhib 53.7*, CYP2C19 act 0.5, CYP2C9 inh 52.6*, Cav3 T inh -0.395 and CYP2C9 act 0.5.
`COc1ccc(CCNC(=O)C2CCN(S(=O)(=O)c3cnc[nH]3)CC2)cc1OC` gave CYP2C19 inhib 21.1, CYP2C19 act 0.8, CYP2C9 inh 72.9*, Cav3 T inh 0.0983 and CYP2C9 act 0.3.
`COC(=O)c1ccc(S(=O)(=O)c2ccccc2)c(N)c1` gave CYP2C19 inhib 94.2*, CYP2C19 act 0.1, CYP2C9 inh 70.4*, Cav3 T inh -0.0533 and CYP2C9 act 0.3.
Screening CCOC(=O)c1c(N)sc2c1CCC1C(=O)N(C3CCCCC3)C(=O)C21 (stereo not drawn) returned CYP2C19 inhib 90.6*, CYP2C19 act 0.1, CYP2C9 inh 90.0*, Cav3 T inh -2.09 and CYP2C9 act 0.1.
COc1ccc(CNC(=O)C2CCC(CNS(=O)(=O)c3cccc4nsnc34)CC2)cc1 (stereo not drawn) was read as CYP2C19 inhib -0.2, CYP2C19 act 1, CYP2C9 inh 2.0, Cav3 T inh -0.297 and CYP2C9 act 1.
COc1ccc2oc3ccc(OC)cc3c(=O)c2c1 was read as CYP2C19 inhib 2.4, CYP2C19 act 1, CYP2C9 inh -29.9, Cav3 T inh 0.05 and CYP2C9 act 1.3.
For CC1(C)CC(=O)C2=C(C1)N(c1ccc(F)cc1)C(=O)CC2c1ccsc1 (stereo not drawn) the results were CYP2C19 inhib 62.6*, CYP2C19 act 0.4, CYP2C9 inh 4.7, Cav3 T inh 0.31 and CYP2C9 act 1.
NS(=O)(=O)c1cccnc1Nc1cccc(Cl)c1Cl was read as CYP2C19 inhib 25.2, CYP2C19 act 0.7, CYP2C9 inh 4.5, Cav3 T inh -0.33 and CYP2C9 act 1.
For COc1ccc(N(CC(=O)NN=C2CCCC2)S(=O)(=O)c2ccccc2)cc1 the results were CYP2C19 inhib 51.4*, CYP2C19 act 0.5, CYP2C9 inh 20.7, Cav3 T inh 0.932 and CYP2C9 act 0.8.
`COc1ccc(S(=O)(=O)Cc2ccc(C(=O)NCCCN(C)c3ccccc3)o2)cc1` gave CYP2C19 inhib 46.8, CYP2C19 act 0.5, CYP2C9 inh 98.0*, Cav3 T inh -0.767 and CYP2C9 act 0.
For CCCCn1c(-c2ccc([N+](=O)[O-])cc2)n[nH]c1=S the results were CYP2C19 inhib -4.7, CYP2C19 act 1, CYP2C9 inh -0.5, Cav3 T inh 1.99 and CYP2C9 act 1.
For Cc1ccc(-c2nn3c(C)nnc3c3ccccc23)cc1S(=O)(=O)NC(C)c1ccccc1 (stereo not drawn) the results were CYP2C19 inhib 50.2*, CYP2C19 act 0.5, CYP2C9 inh 72.8*, Cav3 T inh -1.95 and CYP2C9 act 0.3.
For CC/C(=C\C(=O)c1ccncc1)Nc1ccc(Br)cc1 the results were CYP2C19 inhib 99.3*, CYP2C19 act 0, CYP2C9 inh 89.2*, Cav3 T inh -1.08 and CYP2C9 act 0.1.
For COc1ccc(N2CC(O)=C(c3nc4ccccc4s3)C2=N)c(OC)c1 the results were CYP2C19 inhib 55.2*, CYP2C19 act 0.4, CYP2C9 inh 3.9, Cav3 T inh -0.403 and CYP2C9 act 1.
Oc1ccc(/C=N/n2c3ccccc3c3ccccc32)cc1 was read as CYP2C19 inhib 19.7, CYP2C19 act 0.8, CYP2C9 inh 73.2*, Cav3 T inh -1.51 and CYP2C9 act 0.3.
Screening NC(=O)c1cc2n(n1)C(C(F)(F)F)CC(c1ccco1)N2 (stereo not drawn) returned CYP2C19 inhib -8.5, CYP2C19 act 1.1, CYP2C9 inh -16.7, Cav3 T inh -1.19 and CYP2C9 act 1.2.
`Cc1ccc(-c2nc(C(=O)NC3CCCCCC3)no2)cc1` gave Cav3 T inh -3.1.
Screening COCCNC(=O)CN(C(=O)CCC(=O)Nc1ccccn1)c1ccc(F)c(Cl)c1 returned CYP2C19 inhib 30.4, CYP2C19 act 0.7, CYP2C9 inh 18.3, Cav3 T inh 0.167 and CYP2C9 act 0.8.
For CCOc1ccc2nc(-c3ccccc3)nc(SCC(=O)Nc3ncc(C)s3)c2c1 the results were CYP2C19 inhib -2.6, CYP2C19 act 1, CYP2C9 inh 4.4, Cav3 T inh -0.32 and CYP2C9 act 1.
For CCn1c(SCC(=O)n2c(C)c(C)c3ccccc32)nnc1-c1ccco1 the results were CYP2C19 inhib 86.8*, CYP2C19 act 0.1, CYP2C9 inh -80.9 and CYP2C9 act 1.8.
Screening Cc1ccc(S(=O)(=O)N2CCN(C(=O)CSc3nc4ccccc4c(=O)[nH]3)CC2)c(C)c1 returned CYP2C19 inhib -2.2, CYP2C19 act 1, CYP2C9 inh 25.9, Cav3 T inh 0.388 and CYP2C9 act 0.7.
